The record followed here is article PMC12136788.

Residue numbers refer to the chain shown, from its start. The full ranking holds about 24,000 sequences; the median of “enrichment r” is about 0.99, and the highest 2% start at about 3.7. Only a selection was taken, and the highest values are over-represented in it overall.

T1: UNK ZnF1-3 (human, UniProt Q9C0B0 31-174)
T1 sequence: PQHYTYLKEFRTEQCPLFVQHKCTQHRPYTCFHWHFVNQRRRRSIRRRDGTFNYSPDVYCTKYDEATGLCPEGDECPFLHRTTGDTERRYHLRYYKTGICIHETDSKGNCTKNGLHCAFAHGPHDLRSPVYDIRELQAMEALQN

B1: chr12:16048344:16048345:+_ENSG00000023734_ENST00000419869|hu_hu|hu_hu_hu_mus_True|68_98 (ssRNA)
RNA: GGGAGUUCUACAGUCCGACGAUCAGAUCGUCCAUAAGUUAUAACCAAAAUCUCUCCUUCAGGAAUAUAUUCCAUACUGCUAACAGACAUAUUAAAAUUCAGAGAUUUCACUUCUGUCAUUGUGGCAUGAUCCCAGAGCCGAACCAACAGAGGAUUGAGCAUCA
B2: chr14:76904501:76904502:+_ENSMUSG00000022010_ENSMUST00000022587|mus_mus|FALSE|FALSE (ssRNA)
RNA: GGGAGUUCUACAGUCCGACGAUCUCCAUCGCCACUGGUCUACACCAUUGGGAUUUCAUGCAAUUGCAGCCAAAUUAAAAAAACAGCCCCGUGGAAAAAAAAGAGAGAGGGCGGGAGGGAGCAAGCUCCAGCAGCCUGGUUCAACAACAGAGGAUUGAGCAUCA
B3: 122244776_122244896_1956_3pUTR_ENSMUSG00000039735_ENSMUST00000162409|mouse|control|control (ssRNA)
RNA: GGGAGUUCUACAGUCCGACGAUCGAAAAAGCACACAUCCUUUACACACACUUAGGCAGGACAGAAAGCAAAAGGCAUCGAUUAAGCUUCCACACCAGCAUCACUUGAACAGUAAGGCGUCAAAGAGUUUCUGGUGGCAGUAUUCAACAGAGGAUUGAGCAUCA
B4: chr3:9848215:9848216:+_ENSG00000241553_ENST00000287613|perfect_dup|FALSE|FALSE (ssRNA)
RNA: GGGAGUUCUACAGUCCGACGAUCCAAUAACGUAUAAUCACUGGGACCAGUCACAGCCACUGGAGGUGGAGGUUUAAAAAAAAAAAAAAAAAAAAAGACAAAAAGGUUACAGUAUCCUACAAGCACAGAGUUUAAGUUUCAAGACAACAGAGGAUUGAGCAUCA
B5: chr3:9848215:9848216:+_ENSG00000241553_ENST00000287613|perfect_dup|FALSE|FALSE (ssRNA)
RNA: GGGAGUUCUACAGUCCGACGAUCAUCACUGGGGCCAGUCACAGCCACUGGAGCUGGAGGUUGGUUUUUUUGUUUGUUUAAAAAAAAAAAAAAAAAGACAAAAAGGUUACAGUCUUCUACAAGCACAGAGUUUAGGUUUCAAGACAACAGAGGAUUGAGCAUCA
B6: chr3:176740097:176740098:-_ENSG00000177565_ENST00000430069|hu_mus|hu_hu_hu_mus_True|78_78 (ssRNA)
RNA: GGGAGUUCUACAGUCCGACGAUCUGUUUUGUAUACCACAAAAGGAGGCACUUUCAGUAUCUGUAAAAGGUGUUUAGUCCUAAAACAUACUCACCUAGAGGAUAACUCAGGAAAACAAUCUGUUACACUCUAAGACCUACUCCACAACAGAGGAUUGAGCAUCA
B7: 25243085_25243205_1728_CDS_ENSMUSG00000059669_ENSMUST00000075954|mouse|control|control (ssRNA)
RNA: GGGAGUUCUACAGUCCGACGAUCUCCUGAGCUCUUUUUUGAUUCGUUGUAUUUUUUUUCAAAAAGUUUCUUUUCAAGUAAGCUCACUUCUUCAUGGAGAGCAGAGGUCUUUAUUCUCAGUAAGAAGGAGAAGAUGUUUAGUAUCAACAGAGGAUUGAGCAUCA
B8: chr8:59488481:59488482:+_ENSG00000137575_ENST00000447182|hu_mus|motif|central (ssRNA)
RNA: GGGAGUUCUACAGUCCGACGAUCUCCAGCAUCGUUACCUGUCACAGGUGCUACCAUAUAGUUCACACUGGAUGGUCUUGCGGCCAACCCUUGUGCUGGUGCUCCAGAGACCAUGGGCAUGCUCUCACAUAUUUCAGCUUCAUUCAACAGAGGAUUGAGCAUCA
B9: chr11:77340908:77340909:-_ENSG00000074201_ENST00000525064|hu_hu|hu_hu_hu_mus_True|8_108 (ssRNA)
RNA: GGGAGUUCUACAGUCCGACGAUCGUUUCGGUCCCUGGACACCGCAUGUAAACUAAUGGUGGGGUAUUCCAGUGAGAAUCCUAAUCCCGAACCAUCUAACCAGGACAGGCGGCUCUCCGCGAUGUAAAGGGUACCAGUGCCGAGCAACAGAGGAUUGAGCAUCA
B10: chr3:119217614:119217615:+_ENSG00000113845_ENST00000264244|hu_hu|FALSE|FALSE (ssRNA)
RNA: GGGAGUUCUACAGUCCGACGAUCCUCUACAGAGAAAGCUCCGCGGUGCCGGUGGCGGCACCUCCAUGGCCUUCUCUCGACCUACGGACAAACUUGAGCGCUCAGGACUUCAAGUCCUCGCGGACGUGCCGCGGGAGAGCGUAACAACAGAGGAUUGAGCAUCA
B11: 60766971_60767091_3885_CDS_ENSG00000011028_ENST00000303375|human|control|control (ssRNA)
RNA: GGGAGUUCUACAGUCCGACGAUCCGUGCGCAGCCCUCGGGCAGCCUGCGUGAGGAAGGCCUGGGUGUAGGGGUCGGGCACGUAGGCCAGGCUGGCAUUGCGGCUCUCACACAGCAGGAGGGCAUCGUGCCAGCGCAGCGGCUUCAACAGAGGAUUGAGCAUCA
B12: chr12:39763582:39763583:-_ENSG00000139116_ENST00000544797|hu_hu|FALSE|FALSE (ssRNA)
RNA: GGGAGUUCUACAGUCCGACGAUCCUCUAAGAAUUGGGCAUUCACUUUAAAAUCUGGAGCAGGAAGCCCAUUUUUAAUUGCUAUGUGUUUUUUUUCUUCAAUACUCUUAAAAAGGUGUUUAACAGCUCGAGAAAUAAUACCCAGCAACAGAGGAUUGAGCAUCA
B13: chr22:38881817:38881818:-_ENSG00000100201_ENST00000396821|hu_hu|FALSE|FALSE (ssRNA)
RNA: GGGAGUUCUACAGUCCGACGAUCUUAUUCCAGACUGGAUCAUUUUGGUGGGCAGAAGAAACCUGGCAGUGAAUUCUAACUAAUCUGCAUGAAAAGACAAAUCACGAUGGUUGGGGGGAAAAAUUAAAAAAAAAAAAAGAAAAACAACAGAGGAUUGAGCAUCA
B14: chr1:66459500:66459501:+_ENSMUSG00000015222_ENSMUST00000114013|mus_hu|motif|central (ssRNA)
RNA: GGGAGUUCUACAGUCCGACGAUCUAAAAAGGCAGGGGCAAAGGGCGAUGUUUCUGUAACUAUUUCAUUCUUCAUGACAUCGGAAGGAAGAGUGAAGCUUCCCCCUUGAAAGGGACUUGGCAUGGGAGAAUCAAACUGUUUCCCCAACAGAGGAUUGAGCAUCA
B15: chr16:45711415:45711416:-_ENSMUSG00000022658_ENSMUST00000096057|mus_hu|FALSE|FALSE (ssRNA)
RNA: GGGAGUUCUACAGUCCGACGAUCUUAUUAGGUGCAUUCUAUAAGUUGAAGAGGAGAAUUUUUGGCAAAUAAAUAAAUAAAUAAAUAAAUAAUCAAACAGAGACUCUGGGGCCCGAGGAGCUCAGGAAAACGGAAGCGGAGUCUCAACAGAGGAUUGAGCAUCA
B16: chr17:26793470:26793471:+_ENSMUSG00000001576_ENSMUST00000167662|mus_mus|FALSE|FALSE (ssRNA)
RNA: GGGAGUUCUACAGUCCGACGAUCAUUGGAAUCAGAGGAAAAAUUACAAAUGGCAGAGAAUCCAGCUACCCAUAAGAGACUAUUUAAGAAAAACAAAACCAAAACCAAACAAAAACAAAAAACCCCAAAACUUCCUACUGCAGGCAACAGAGGAUUGAGCAUCA
B17: 36507729_36507849_895_3pUTR_ENSMUSG00000043671_ENSMUST00000051377|mouse|control|control (ssRNA)
RNA: GGGAGUUCUACAGUCCGACGAUCGAAAGAGGCUGUAAAUUUGGUCUCAGGAAGUAGGUAAUUGCUGCAAUCUGAAUUGCAAAAAAAGGCAGAGCCCAGUUCUCCCUCAGCGGGAUGGUAAACUCGACUCUUGUGGUGUCUAUUCAACAGAGGAUUGAGCAUCA
B18: chr22:38881817:38881818:-_ENSG00000100201_ENST00000396821|hu_hu|motif|central (ssRNA)
RNA: B13 RNA with U76G, A77G, U80G, A81G
B19: chr12:55960871:55960872:-_ENSMUSG00000062929_ENSMUST00000078124|mus_mus|motif|central (ssRNA)
RNA: GGGAGUUCUACAGUCCGACGAUCUACUAAGCUUUAAGACUGCUAUACGAUUUUUUUUUCCCAAUUCAUUUUGGAAAAGCGGUGAAGGAACUGUGGCUGAGACAAACAUUCCUAAACAUCACAAUCAUCAUUAACCUUCGAAUGCAACAGAGGAUUGAGCAUCA
B20: 87419285_87419405_2552_3pUTR_ENSMUSG00000028496_ENSMUST00000078090|mouse|control|control (ssRNA)
RNA: GGGAGUUCUACAGUCCGACGAUCGAAAAUCAAGGUGGCUAUUUGGUCCCCCCAGUUGGUAACUAUGUCCUGGAACUGGGAAAACAAAGAUGGAAACCAUAGACUGCAACAAGUUAAAGGACCUGGGAAGAGUUGGUGGAAAGUCAACAGAGGAUUGAGCAUCA
B21: 193603509_193603629_2668_3pUTR_ENSMUSG00000026623_ENSMUST00000110855|mouse|control|control (ssRNA)
RNA: GGGAGUUCUACAGUCCGACGAUCUAAAUCACAUGAACAAAAGGACAAAUCUUUCAAAAGGUUUCUACGAUGAACAGAAACUUGCUUGGCUUUGCCCUCUUAGAAGACGACUGGAAGAGACUGGGAAGUGUUUUUGAGCUGCUGCAACAGAGGAUUGAGCAUCA
B22: chr14:89338683:89338684:+_ENSG00000165533_ENST00000346301|hu_hu|hu_hu_hu_mus_False|58_68 (ssRNA)
RNA: GGGAGUUCUACAGUCCGACGAUCGUGGUUGUUGUGGACCAGGGCCAGCCUGAAGCAUUGGUGGGCCAAAUUUGUAUCUCCUAUUCCCACAGCUAUGUGCCCCAGGUUGUACCAGACAUCAGCUGCCUCUUCUUCAUUUUCAGCCAACAGAGGAUUGAGCAUCA

The target of this assay is T1, UNK ZnF1-3. Put plainly: nsRBNS (natural sequence RNA bind-n-seq); RBNS binding buffer (assumed for nsRBNS): 25 mM Tris pH 7.5, 150 mM KCl, 3 mM MgCl2, 0.01% Triton X-100, 500 ug/ml BSA, 20 U/ml SUPERase-In, 4 C; UNK is unkempt and MSI1 is Musashi-1; names of the RNAs are library labels; protein concentration not given here; high values mean tight binding.
In the case of B1, the binding signal was 1.19 enrichment R.
Molecule B2 yielded a binding signal of 2.68 enrichment R.
On to B3, for which the binding signal is 1.73 enrichment R.
With B4, the binding signal worked out at 9.16 enrichment R.
The value for B5 was 9.16 enrichment R.
In the case of B6, the binding signal was determined as 0.869 enrichment R.
The molecule B7 displayed a binding signal of 0.743 enrichment R.
B8 showed a binding signal of 0.558 enrichment R.
Take B9: the binding signal is 1.38 enrichment R.
In turn, B10 returned a binding signal of 0.297 enrichment R.
The molecule B11 gave a binding signal of 0.311 enrichment R.
B12 showed a binding signal of 2.47 enrichment R.
Take B13: the binding signal worked out at 11.1 enrichment R.
The result for B14 reads 0.819 enrichment R; that for B15, 13.2 enrichment R; that for B16, 3.74 enrichment R.
The molecule B17 gave a binding signal of 0.793 enrichment R.
Molecule B18 gave a binding signal of 13.5 enrichment R.
The result for B19 reads 0.982 enrichment R; that for B20, 1.56 enrichment R.
Molecule B21 displayed a binding signal of 1.27 enrichment R.
B22 showed a binding signal of 0.84 enrichment R.
